In test [1] the target is human Protein Tyrosine Phosphatase Non-receptor Type 6 (PTPN6), PTPN6 (gene 5777) (UniProt P29350). Nature of the test: NVS_ENZ_hPTPN6: NovaScreen (NVS) Enzymatic Assay for human Protein Tyrosine Phosphatase Non-receptor Type 6 (PTPN6) (AID 2283210). In short, it runs like this:
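Recombinant human PTPN6 from SF9 cells, enzyme activity followed by fluorescence after mobility-shift separation of substrate and product at 1.33 h. Chemicals first tested at a single 25 uM in duplicate, then confirmed across concentration series; loss of signal relative to DMSO.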

For test [2], the target named is Tyrosine-protein phosphatase non-receptor type 13 (Homo sapiens) (UniProt Q12923). Nature of the test: NVS_ENZ_hPTPN13: NovaScreen (NVS) Enzymatic Assay for human Protein Tyrosine Phosphatase Non-receptor Type 13 (PTPN13) (AID 2283205). Summed up:
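Screened first at a single 25 uM in duplicate; compounds passing the threshold (e.g. 30% inhibition) were rerun in concentration series, top 50 uM. Recombinant enzyme, fluorescent substrate, mobility-shift separation, 0.5 h read. Data fitted as inhibition relative to DMSO.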

The target of test [3] is human Protein Tyrosine Phosphatase Non-receptor Type 9 (PTPN9), PTPN9 (gene 5780) (UniProt P43378). Nature of the test: NVS_ENZ_hPTPN9: NovaScreen (NVS) Enzymatic Assay for human Protein Tyrosine Phosphatase Non-receptor Type 9 (PTPN9) (AID 2283209). Summed up:
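Sf9-expressed enzyme in a cell-free assay, fluorescence read 1.33 h after dosing with mobility-shift separation of substrate and product. Tested at 25 uM in duplicate, then up to 50 uM; signal loss versus DMSO.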

Test [4] concerns the target human Protein Tyrosine Phosphatase Receptor Type M (PTPRM), PTPRM (gene 5797) (UniProt P28827). Nature of the test: NVS_ENZ_hPTPRM: NovaScreen (NVS) Enzymatic Assay for human Protein Tyrosine Phosphatase Receptor Type M (PTPRM) (AID 2283215). The protocol:
(§1) NVS_ENZ_hPTPRM is a biochemical, single-readout assay that uses extracted gene-proteins in a cell-free assay. Measurements were taken 1.33 hours after chemical dosing in a 384-well plate.NVS_ENZ_hPTPRM is one of one assay component(s) measured or calculated from the NVS_ENZ_hPTPRM assay. It is designed to make measurements of enzyme activity, a form of enzyme reporter, as detected with fluorescence intensity signals by Fluorescence and electrophoretic mobility shift technology.Data from the assay component NVS_ENZ_hPTPRM was analyzed into 1 assay endpoint. This assay endpoint, NVS_ENZ_hPTPRM, was analyzed in the positive analysis fitting direction relative to DMSO as the negative control and baseline of activity. Using a type of enzyme reporter, loss-of-signal activity can be used to understand changes in the enzymatic activity as they relate to the gene PTPRM. Furthermore, this assay endpoint can be referred to as a primary readout, because this assay has produced multiple assay endpoints where this one serves a enzymatic activity function. To generalize the intended target to other relatable targets, this assay endpoint is annotated to the phosphatase intended target family, where the subfamily is receptor tyrosine phosphatase. […]

Test [5] has as its target human Sirtuin 2 (SIRT2), SIRT2 (gene 22933) (UniProt Q8IXJ6). The test can be described thus: NVS_ENZ_hSIRT2: NovaScreen (NVS) Enzymatic Assay for human Sirtuin 2 (SIRT2) (AID 2283217). Summed up:
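Single-point duplicate screen at 25 uM, then concentration-response (max 50 uM) for chemicals passing threshold. Enzyme activity of recombinant human SIRT2 measured after 1 hr by fluorescence with mobility-shift separation of product; DMSO baseline.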

Test [6] addresses human Sirtuin 1 (SIRT1), SIRT1 (gene 23411) (UniProt Q96EB6). Nature of the test: NVS_ENZ_hSIRT1: NovaScreen (NVS) Enzymatic Assay for human Sirtuin 1 (SIRT1) (AID 2283219). Summed up:
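Cell-free recombinant SIRT1 with a fluorescent substrate; substrate and product separated by electrophoretic mobility shift and read by fluorescence intensity, 1 h after dosing. Primary screen at 25 uM in duplicate; hits re-run in concentration-response up to 50 uM, relative to DMSO.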

Test [7] addresses human Protein Tyrosine Phosphatase Receptor Type B (PTPRB), PTPRB (gene 5787) (UniProt P23467). Nature of the test: NVS_ENZ_hPTPRB: NovaScreen (NVS) Enzymatic Assay for human Protein Tyrosine Phosphatase Receptor Type B (PTPRB) (AID 2283211). In short, it runs like this: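 Recombinant human PTPRB with a fluorescent substrate, product separated by electrophoretic mobility shift; read 1 h after dosing. Primary screen in duplicate at 25 uM; actives then retested in concentration series; loss of signal versus DMSO.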

The target of test [8] is human Protein Tyrosine Phosphatase Receptor Type C (PTPRC), PTPRC (gene 5788) (UniProt P08575). The test can be described thus: NVS_ENZ_hPTPRC: NovaScreen (NVS) Enzymatic Assay for human Protein Tyrosine Phosphatase Receptor Type C (PTPRC) (AID 2283212). Summed up: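 Absorbance-based phosphatase activity of human PTPRC protein extracted from yeast was measured 1 h post-dosing. Compounds first tested at 25 uM in duplicate, then those passing threshold in singleton concentration series to 50 uM.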

Test [9] addresses Tyrosine-protein phosphatase non-receptor type 14 (Homo sapiens) (UniProt Q15678). Nature of the test: NVS_ENZ_hPTPN14: NovaScreen (NVS) Enzymatic Assay for human Protein Tyrosine Phosphatase Non-receptor Type 14 (PTPN14) (AID 2283206). The protocol:
as §1, with “NVS_ENZ_hPTPN14” for “NVS_ENZ_hPTPRM”, “0.5 hour” for “1.33 hours”, “plate.NVS_ENZ_hPTPN14” for “plate.NVS_ENZ_hPTPRM”, “NVS_ENZ_hPTPN14,” for “NVS_ENZ_hPTPRM,”, “PTPN14.” for “PTPRM.”, “non-receptor” for “receptor”

The target of test [10] is human SRC Proto-Oncogene, Non-receptor Tyrosine Kinase (SRC), SRC (gene 6714) (UniProt P12931). Nature of the test: NVS_ENZ_hSRC: NovaScreen (NVS) Enzymatic Assay for human SRC Proto-Oncogene, Non-receptor Tyrosine Kinase (SRC) (AID 2283223). In short, it runs like this: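 Compounds passing 30% inhibition at 25 uM (duplicate) were titrated to a top concentration of 50 uM. Enzyme activity read by fluorescence with mobility-shift substrate/product separation after 1 h; DMSO baseline.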

Inconclusive results are not listed. Active and inactive are the calls of the source. The calls were made as follows: active = hit-call score of the fitted dose curve at least 0.9, where 1 is the maximum; inconclusive = response in the unintended direction; inactive = score below 0.9.

Chain of human Protein Tyrosine Phosphatase Non-receptor Type 9 (PTPN9), PTPN9 (gene 5780) (P43378 whole entry, looked up): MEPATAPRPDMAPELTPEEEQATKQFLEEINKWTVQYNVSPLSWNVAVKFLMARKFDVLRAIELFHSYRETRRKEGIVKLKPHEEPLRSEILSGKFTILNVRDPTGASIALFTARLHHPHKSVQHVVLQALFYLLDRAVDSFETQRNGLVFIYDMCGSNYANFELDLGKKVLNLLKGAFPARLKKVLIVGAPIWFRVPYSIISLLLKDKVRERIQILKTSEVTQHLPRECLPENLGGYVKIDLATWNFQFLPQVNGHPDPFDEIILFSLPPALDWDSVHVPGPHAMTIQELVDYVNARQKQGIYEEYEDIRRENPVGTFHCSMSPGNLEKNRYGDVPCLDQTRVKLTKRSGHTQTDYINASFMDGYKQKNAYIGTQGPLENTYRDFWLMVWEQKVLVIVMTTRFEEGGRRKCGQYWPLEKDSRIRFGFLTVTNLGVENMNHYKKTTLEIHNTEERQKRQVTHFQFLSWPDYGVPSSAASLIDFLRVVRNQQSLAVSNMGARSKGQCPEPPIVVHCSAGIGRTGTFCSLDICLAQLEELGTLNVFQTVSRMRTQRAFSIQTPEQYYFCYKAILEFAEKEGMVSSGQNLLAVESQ
Chain of human Protein Tyrosine Phosphatase Non-receptor Type 6 (PTPN6), PTPN6 (gene 5777) (P29350 whole entry, looked up): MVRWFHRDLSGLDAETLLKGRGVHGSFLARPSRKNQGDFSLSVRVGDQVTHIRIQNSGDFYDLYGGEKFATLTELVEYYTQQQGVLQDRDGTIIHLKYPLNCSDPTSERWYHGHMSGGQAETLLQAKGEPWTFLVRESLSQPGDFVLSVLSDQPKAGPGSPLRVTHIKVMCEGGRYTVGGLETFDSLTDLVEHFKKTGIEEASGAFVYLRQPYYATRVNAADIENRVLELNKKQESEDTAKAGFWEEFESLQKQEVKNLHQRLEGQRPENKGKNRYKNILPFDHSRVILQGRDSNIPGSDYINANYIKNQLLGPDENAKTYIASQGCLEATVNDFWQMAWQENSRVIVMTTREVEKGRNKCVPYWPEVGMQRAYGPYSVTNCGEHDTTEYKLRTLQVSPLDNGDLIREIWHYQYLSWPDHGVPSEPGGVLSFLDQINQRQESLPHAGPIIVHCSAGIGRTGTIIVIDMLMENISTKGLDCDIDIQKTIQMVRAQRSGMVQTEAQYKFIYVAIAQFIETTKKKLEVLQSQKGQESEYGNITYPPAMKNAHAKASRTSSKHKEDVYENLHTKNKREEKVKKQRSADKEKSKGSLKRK
Chain of human Sirtuin 2 (SIRT2), SIRT2 (gene 22933) (Q8IXJ6 whole entry, looked up): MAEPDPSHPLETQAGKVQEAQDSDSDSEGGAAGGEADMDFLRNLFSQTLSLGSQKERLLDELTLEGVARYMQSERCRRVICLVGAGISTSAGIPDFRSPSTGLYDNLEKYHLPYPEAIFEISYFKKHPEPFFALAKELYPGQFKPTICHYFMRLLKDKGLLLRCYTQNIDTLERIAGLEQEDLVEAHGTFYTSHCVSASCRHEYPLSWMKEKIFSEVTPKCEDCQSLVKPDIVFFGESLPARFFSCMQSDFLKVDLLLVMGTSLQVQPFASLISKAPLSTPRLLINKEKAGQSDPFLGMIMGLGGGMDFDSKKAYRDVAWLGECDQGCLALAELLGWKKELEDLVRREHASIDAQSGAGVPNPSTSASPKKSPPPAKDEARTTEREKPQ
Chain of human Protein Tyrosine Phosphatase Receptor Type C (PTPRC), PTPRC (gene 5788) (P08575 whole entry, looked up): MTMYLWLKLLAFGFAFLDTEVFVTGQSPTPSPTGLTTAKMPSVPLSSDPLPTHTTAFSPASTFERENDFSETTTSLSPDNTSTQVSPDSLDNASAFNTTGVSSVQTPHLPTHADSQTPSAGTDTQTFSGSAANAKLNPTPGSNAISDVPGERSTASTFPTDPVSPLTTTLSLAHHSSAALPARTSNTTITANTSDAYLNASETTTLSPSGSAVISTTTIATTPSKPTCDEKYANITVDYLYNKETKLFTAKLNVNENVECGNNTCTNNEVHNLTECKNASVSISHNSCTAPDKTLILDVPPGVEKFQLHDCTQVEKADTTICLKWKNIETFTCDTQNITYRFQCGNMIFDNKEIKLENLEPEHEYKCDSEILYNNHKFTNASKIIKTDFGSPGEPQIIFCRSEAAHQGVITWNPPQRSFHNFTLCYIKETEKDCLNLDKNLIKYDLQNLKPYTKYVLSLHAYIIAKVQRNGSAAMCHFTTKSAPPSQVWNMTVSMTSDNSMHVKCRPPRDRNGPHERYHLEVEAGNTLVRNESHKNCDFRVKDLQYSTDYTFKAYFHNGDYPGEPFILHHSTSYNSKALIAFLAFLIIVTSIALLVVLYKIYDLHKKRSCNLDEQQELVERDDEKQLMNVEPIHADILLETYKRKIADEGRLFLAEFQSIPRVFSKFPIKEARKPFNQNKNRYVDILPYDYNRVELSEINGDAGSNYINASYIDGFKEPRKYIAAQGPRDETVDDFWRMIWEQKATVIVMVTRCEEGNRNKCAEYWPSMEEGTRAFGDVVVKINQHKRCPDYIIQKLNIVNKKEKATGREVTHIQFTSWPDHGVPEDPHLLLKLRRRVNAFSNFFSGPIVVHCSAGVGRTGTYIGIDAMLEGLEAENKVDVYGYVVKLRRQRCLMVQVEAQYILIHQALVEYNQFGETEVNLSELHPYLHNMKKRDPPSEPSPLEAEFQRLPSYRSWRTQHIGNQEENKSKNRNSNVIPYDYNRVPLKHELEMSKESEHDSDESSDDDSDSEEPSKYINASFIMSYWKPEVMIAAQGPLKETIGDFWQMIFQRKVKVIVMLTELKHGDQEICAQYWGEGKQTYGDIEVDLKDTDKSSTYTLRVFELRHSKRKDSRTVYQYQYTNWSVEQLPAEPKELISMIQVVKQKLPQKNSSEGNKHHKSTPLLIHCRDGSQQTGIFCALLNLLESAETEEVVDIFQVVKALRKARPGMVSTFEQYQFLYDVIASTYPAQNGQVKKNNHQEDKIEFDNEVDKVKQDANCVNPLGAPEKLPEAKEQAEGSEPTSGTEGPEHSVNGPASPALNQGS
Chain of human Sirtuin 1 (SIRT1), SIRT1 (gene 23411) (Q96EB6 whole entry, looked up): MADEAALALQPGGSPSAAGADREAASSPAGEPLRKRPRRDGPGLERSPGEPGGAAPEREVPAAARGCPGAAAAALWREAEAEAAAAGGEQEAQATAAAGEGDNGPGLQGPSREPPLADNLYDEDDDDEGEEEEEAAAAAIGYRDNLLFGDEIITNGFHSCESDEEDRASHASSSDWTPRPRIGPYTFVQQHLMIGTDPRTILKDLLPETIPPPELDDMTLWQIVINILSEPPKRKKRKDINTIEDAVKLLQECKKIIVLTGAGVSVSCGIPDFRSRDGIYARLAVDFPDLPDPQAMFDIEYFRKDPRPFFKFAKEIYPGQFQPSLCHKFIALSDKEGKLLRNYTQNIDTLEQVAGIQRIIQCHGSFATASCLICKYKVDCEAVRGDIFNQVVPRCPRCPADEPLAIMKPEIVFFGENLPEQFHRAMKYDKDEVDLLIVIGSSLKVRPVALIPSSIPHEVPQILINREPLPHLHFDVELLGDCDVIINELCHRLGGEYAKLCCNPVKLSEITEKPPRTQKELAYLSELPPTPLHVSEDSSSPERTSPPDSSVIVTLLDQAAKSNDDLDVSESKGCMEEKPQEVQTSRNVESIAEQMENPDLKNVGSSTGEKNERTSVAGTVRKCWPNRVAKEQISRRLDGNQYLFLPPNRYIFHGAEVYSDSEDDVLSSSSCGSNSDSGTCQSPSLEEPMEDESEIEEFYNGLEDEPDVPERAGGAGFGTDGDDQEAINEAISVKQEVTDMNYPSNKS
Chain of human Protein Tyrosine Phosphatase Receptor Type M (PTPRM), PTPRM (gene 5797) (P28827 whole entry, looked up): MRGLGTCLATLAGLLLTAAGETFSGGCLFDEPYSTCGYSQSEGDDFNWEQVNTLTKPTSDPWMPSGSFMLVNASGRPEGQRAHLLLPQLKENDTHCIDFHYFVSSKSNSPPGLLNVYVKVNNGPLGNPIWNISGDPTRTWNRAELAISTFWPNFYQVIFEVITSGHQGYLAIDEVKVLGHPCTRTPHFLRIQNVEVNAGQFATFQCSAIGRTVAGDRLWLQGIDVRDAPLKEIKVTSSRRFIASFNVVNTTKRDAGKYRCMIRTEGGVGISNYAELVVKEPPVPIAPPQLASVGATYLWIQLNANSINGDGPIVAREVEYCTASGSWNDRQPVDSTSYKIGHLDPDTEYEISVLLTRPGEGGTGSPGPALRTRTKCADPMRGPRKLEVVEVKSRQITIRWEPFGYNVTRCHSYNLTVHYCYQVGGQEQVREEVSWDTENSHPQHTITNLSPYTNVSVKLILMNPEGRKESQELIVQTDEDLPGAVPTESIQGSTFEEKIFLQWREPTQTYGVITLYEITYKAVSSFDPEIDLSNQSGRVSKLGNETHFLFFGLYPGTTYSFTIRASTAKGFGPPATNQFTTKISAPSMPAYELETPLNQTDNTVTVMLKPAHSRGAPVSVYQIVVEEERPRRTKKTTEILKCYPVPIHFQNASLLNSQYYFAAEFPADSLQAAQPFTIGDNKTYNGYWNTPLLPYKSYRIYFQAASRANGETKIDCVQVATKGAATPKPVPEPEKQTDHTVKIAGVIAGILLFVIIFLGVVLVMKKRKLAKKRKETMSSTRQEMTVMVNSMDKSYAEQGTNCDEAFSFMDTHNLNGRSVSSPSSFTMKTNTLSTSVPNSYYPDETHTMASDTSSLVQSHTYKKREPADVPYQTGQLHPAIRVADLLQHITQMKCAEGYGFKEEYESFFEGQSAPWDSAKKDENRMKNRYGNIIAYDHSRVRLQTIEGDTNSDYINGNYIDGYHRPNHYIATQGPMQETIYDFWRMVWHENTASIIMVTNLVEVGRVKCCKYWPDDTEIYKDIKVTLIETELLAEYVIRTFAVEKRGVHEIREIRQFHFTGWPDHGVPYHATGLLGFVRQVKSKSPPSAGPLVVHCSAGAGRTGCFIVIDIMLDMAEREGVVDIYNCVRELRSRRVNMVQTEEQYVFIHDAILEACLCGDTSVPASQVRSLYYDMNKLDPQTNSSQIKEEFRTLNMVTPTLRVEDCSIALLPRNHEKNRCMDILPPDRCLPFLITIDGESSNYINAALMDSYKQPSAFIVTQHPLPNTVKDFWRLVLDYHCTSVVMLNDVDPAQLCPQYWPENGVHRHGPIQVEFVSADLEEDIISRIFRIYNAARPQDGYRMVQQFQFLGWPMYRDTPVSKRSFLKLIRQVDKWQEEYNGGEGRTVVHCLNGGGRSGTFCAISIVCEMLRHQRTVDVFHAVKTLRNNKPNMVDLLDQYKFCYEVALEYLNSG

As for `CCOP(=S)(OCC)Oc1nc(Cl)c(Cl)cc1Cl`, the molecule was classed as inactive in test [1].

Take `CCOP(=S)(OCC)SCSP(=S)(OCC)OCC`: in [1], the molecule was called inactive.

The AC50 is the concentration at which the activity in the assay is half-maximal. As to `CC(=O)[O][Hg][c]1ccccc1`, the AC50 in [2] is 5.38 µM (active); in [3], 17 µM (active); in test [5] it was 2.46 µM (active); in [6], 6.16 µM (active). Moreover, in [4], the molecule was classed as inactive.

As to `O=c1[nH]c(=O)[nH]c(=O)[nH]1`, the molecule was classed as inactive in [7].

Turning to `CC(C)(C)CC(C)(C)c1ccc(O)cc1`, the result in test [3] and in test [5] was inactive.

`O=C(O)C(Cl)(Cl)Cl`: the outcome in test [1] and in test [8] was inactive.

For `CC(C)(c1ccccc1)c1ccc(O)c(C(C)(C)c2ccccc2)c1`, in test [2], the molecule was called inactive.

On to `COc1cc(-c2ccc(N)c(OC)c2)ccc1N`, for which the AC50 in test [3] is 40.1 µM (active).

`ClC1(Cl)C2(Cl)C3(Cl)C4(Cl)C(Cl)(Cl)C5(Cl)C3(Cl)C1(Cl)C5(Cl)C24Cl` (centres undefined): the molecule was called inactive in [9] and in test [10].

`CCC(C)(C)c1ccc(O)c(C(C)(C)CC)c1`: the molecule was called inactive in test [6].

For the molecule `Cn1sc(Cl)cc1=O`, the result in [1] was inactive.

For the molecule `O=C(O)C(F)(F)C(F)(F)C(F)(F)C(F)(F)C(F)(F)C(F)(F)C(F)(F)C(F)(F)C(F)(F)C(F)(F)F`, the AC50 in test [8] was 11.9 µM (active).

Source of the values: PubChem BioAssay (EPA / NIEHS).
